# Target: HOXB4 (Homo sapiens, UniProt P17483 148-234)
# Assay: PBM; 200 nM protein, PBS
# Details: dsDNA, one strand shown
# Sequence of HOXB4 (P17483 148-234): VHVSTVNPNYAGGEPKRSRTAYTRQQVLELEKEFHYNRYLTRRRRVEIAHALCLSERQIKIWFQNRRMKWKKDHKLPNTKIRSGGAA
row,Sequence,binding signal
1,AATAGCCA,"10.2 upbm affinity estimate (log intensity, higher = more binding, comparable within an allelic series)"
2,AATACAAG,"9.55 upbm affinity estimate (log intensity, higher = more binding, comparable within an allelic series)"
3,AGCTTGGA,"7.7 upbm affinity estimate (log intensity, higher = more binding, comparable within an allelic series)"
4,GCGCGGGA,"7.68 upbm affinity estimate (log intensity, higher = more binding, comparable within an allelic series)"
5,CCGGTGAG,"7.55 upbm affinity estimate (log intensity, higher = more binding, comparable within an allelic series)"
6,CGTGCCGC,"7.33 upbm affinity estimate (log intensity, higher = more binding, comparable within an allelic series)"
7,CGGGAAAG,"7.44 upbm affinity estimate (log intensity, higher = more binding, comparable within an allelic series)"
8,GGACCGAC,"7.66 upbm affinity estimate (log intensity, higher = more binding, comparable within an allelic series)"
9,CGGGCTGC,"7.97 upbm affinity estimate (log intensity, higher = more binding, comparable within an allelic series)"
10,CGCCGACG,"7.65 upbm affinity estimate (log intensity, higher = more binding, comparable within an allelic series)"
11,GTGATGGA,"9.37 upbm affinity estimate (log intensity, higher = more binding, comparable within an allelic series)"
12,AGACCTAG,"7.5 upbm affinity estimate (log intensity, higher = more binding, comparable within an allelic series)"
13,CGAATCTC,"7.71 upbm affinity estimate (log intensity, higher = more binding, comparable within an allelic series)"
14,CTCCCGGC,"7.38 upbm affinity estimate (log intensity, higher = more binding, comparable within an allelic series)"
15,CACGTGGG,"7.46 upbm affinity estimate (log intensity, higher = more binding, comparable within an allelic series)"
16,GGCTAATA,"11.6 upbm affinity estimate (log intensity, higher = more binding, comparable within an allelic series)"
17,GCTCCCCC,"7.43 upbm affinity estimate (log intensity, higher = more binding, comparable within an allelic series)"
18,AACGATAT,"10.7 upbm affinity estimate (log intensity, higher = more binding, comparable within an allelic series)"
19,CCAGTTGC,"7.75 upbm affinity estimate (log intensity, higher = more binding, comparable within an allelic series)"
20,CGGGATGC,"7.47 upbm affinity estimate (log intensity, higher = more binding, comparable within an allelic series)"

row,Sequence,binding signal
1,CAGGACGC,"7.75 upbm affinity estimate (log intensity, higher = more binding, comparable within an allelic series)"
2,AGAAATAA,"10.1 upbm affinity estimate (log intensity, higher = more binding, comparable within an allelic series)"
3,CTGGCGAC,"7.56 upbm affinity estimate (log intensity, higher = more binding, comparable within an allelic series)"
4,AGGAGGAG,"7.49 upbm affinity estimate (log intensity, higher = more binding, comparable within an allelic series)"
5,AAATGTTA,"10.3 upbm affinity estimate (log intensity, higher = more binding, comparable within an allelic series)"
6,ATTAGTTG,"11.2 upbm affinity estimate (log intensity, higher = more binding, comparable within an allelic series)"
7,ATCTATAA,"11 upbm affinity estimate (log intensity, higher = more binding, comparable within an allelic series)"
8,CTATTTGA,"9.99 upbm affinity estimate (log intensity, higher = more binding, comparable within an allelic series)"
9,GTCGATGA,"9.83 upbm affinity estimate (log intensity, higher = more binding, comparable within an allelic series)"
10,AATTGGTA,"10.7 upbm affinity estimate (log intensity, higher = more binding, comparable within an allelic series)"
11,CTACCGCC,"7.59 upbm affinity estimate (log intensity, higher = more binding, comparable within an allelic series)"
12,CTGGGGGA,"7.75 upbm affinity estimate (log intensity, higher = more binding, comparable within an allelic series)"
13,AGATGATG,"10.8 upbm affinity estimate (log intensity, higher = more binding, comparable within an allelic series)"
14,CAGCGGAC,"7.6 upbm affinity estimate (log intensity, higher = more binding, comparable within an allelic series)"
15,AATTTCTG,"9.75 upbm affinity estimate (log intensity, higher = more binding, comparable within an allelic series)"
16,AAGCCAAT,"10.3 upbm affinity estimate (log intensity, higher = more binding, comparable within an allelic series)"
17,ACAACGAT,"9.88 upbm affinity estimate (log intensity, higher = more binding, comparable within an allelic series)"
18,ACTAATAA,"12 upbm affinity estimate (log intensity, higher = more binding, comparable within an allelic series)"
19,GAGCTGCA,"7.7 upbm affinity estimate (log intensity, higher = more binding, comparable within an allelic series)"
20,ATAAAGTA,"10.5 upbm affinity estimate (log intensity, higher = more binding, comparable within an allelic series)"

# Source: publication PMC11006913
